Compound activity (PubChem BioAssay)
Tgondii IFNg: blocks Toxoplasma gondii growth in the presence of IFN-gamma; Toxoplasma gondii growth in IFN-gamma-treated host cells; stronger effect = lower value; activity change, negative = inhibition, % (concentration not given with the values); 69,000 tested, 3.8% active; AID 1259416; in the data active means activity change below about -70%, passing the limit was not always enough;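 further: host cells are HeLa cells infected with Toxoplasma gondii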
Numbers stand for hits; 0 = inactive; ! = not confirmed by another sample. The entries come from a sample that favours hits as a whole.

SMILES	Tgondii IFNg
Cc1c(C(=O)O)nnn1-c1ccccc1F	0
Cc1ccc(-c2nc(C)c(CCNC(=O)C(=O)Nc3cc(F)ccc3F)s2)cc1	0
Cc1nc(-c2ccc(OCc3ccc(F)cc3)cc2)cs1	0
CC(C)c1nc(CN(C)c2ncnc3[nH]ccc23)cs1	0
CC(C)CC(NC(=O)c1cccc(Cl)c1)C(=O)O (centres undefined)	0
COc1ccc(C(=O)NCCc2csc(-c3cccc(F)c3)n2)cc1OC	0
CC1CCN(c2ncnc3c2cnn3CC(=O)NCCCc2ccccc2)CC1	0
Cc1noc(C)c1-n1sc(=O)n(-c2ccc(F)cc2)c1=O	0
COc1ccc2nc(CN3CC=CC[C@@]4(C(=O)N5CCN(C)CC5)CCC[C@@H]34)ccc2c1	0
COc1cccc(-c2cc(C(=O)N3CCCC(C(NC(C)=O)c4nccs4)C3)no2)c1 (centres undefined)	0
COc1ccccc1N(Cc1nc(-c2cccc(OC)c2OC)oc1C)S(=O)(=O)c1ccccc1	0
COCCNC(=O)C1=C(C)C(=O)OC12CCN(S(=O)(=O)c1cccs1)CC2	0
COc1ccc(C(=O)N(c2ccc(F)cc2)C2(C(=O)NCc3ccccc3)CCN(C(C)=O)CC2)cc1	0
COc1ccc2[nH]c3c(c2c1)CCNC3=O	-89
CCCNC(=O)c1ccc(-c2nc(CN3CCc4ccccc43)c(C)o2)cc1	0
CCCCNc1nc(-c2nnc(-c3ccccc3)o2)nc2ccccc12	-88.7
CC(=O)Nc1ccc(-c2cn(C(C)Cn3nc(C)cc3C)nn2)cc1 (centres undefined)	0
Cc1cccc(NC2COC3(CCN(C(=O)c4ccsc4)C3)C2)c1 (centres undefined)	0
CN(C)CCN(Cc1cccs1)S(=O)(=O)c1ccc2[nH]c(=O)ccc2c1	0
NC(=O)C(c1ccccc1)(c1ccc(F)cc1)c1ccc(F)cc1	0
O=S1(=O)CCC(NCCCN2CCOCC2)C1 (centres undefined)	0
Cc1ccc(NS(=O)(=O)c2cc3c4c(c2)CCN4C(=O)CC3)cc1C	-95
O=C(Cn1ncc2c(N3CCN(c4ccccc4)CC3)ncnc21)NCCC1=CCCCC1	0
Cc1nc(-n2cnnc2)ccc1-c1ccnc2c1ccn2C	-97
Cc1cc(C)c(NC(=O)c2nnn(Cc3nc(-c4ccc(Cl)cc4)oc3C)c2C)c(C)c1	0
SMILES	Tgondii IFNg
O=C(Cn1ncc2c(N3CCN(c4ccccn4)CC3)ncnc21)NCc1ccccc1	-105
CCN(CC)c1ccc(C2=NNC(=O)CC2C)cc1[N+](=O)[O-] (centres undefined)	-98
CCn1c(CC2CCN(Cc3cc(C#CCO)cs3)CC2)n[nH]c1=O	0
COc1ccc(S(=O)(=O)N2CCC(c3nc4ccc(-c5ccncc5)cn4n3)CC2)cc1	0
COc1cc(Cl)ccc1C(=O)N1CCC2(CCCO2)CC1	0
COc1ccc(CNC(=O)c2nc(Nc3ccc(C)cc3)c3ccccc3n2)cc1	0
Cc1ccc(NC(=O)CNC(=O)C2CC(=O)N(CC(C)C)C2)c(F)c1 (centres undefined)	0
Cc1nc(SCC(=O)NCCc2ccccc2)[nH]c(=O)c1Cc1ccccc1	0
OC(CN1CCNCC1)Cn1c2ccc(Br)cc2c2cc(Br)ccc21 (centres undefined)	-73.5
CC(C)CCCC1CN(S(=O)(=O)N2CCCCC2)CCO1 (centres undefined)	0
Cc1oc(C2CCN(C(=O)Cc3ccccc3F)CC2)nc1C(=O)N1CCCC1	0
O=C(CCC(=O)c1cccs1)c1cccs1	0
CNC(=O)CN1CCO[C@H]2CN(C(=O)c3cnccn3)C[C@@H]21	0
Cc1onc(-c2c(Cl)cccc2Cl)c1-c1nc2cccc(F)c2c(=O)o1	0
O=C(Cn1c(=O)cc(-c2nc(C3CC3)no2)c2ccccc21)NCc1ccc(F)cc1	0
O=C(CO)N1CCc2[nH]nc(-c3ccc(F)cc3)c2CC1	0
COc1cccc(CNc2nc(-c3nnc(-c4cccc(C)c4)o3)nc3ccccc23)c1	-92
CN1CCN(C2=Cc3ccccc3Oc3ccc(Cl)cc32)CC1	0
CN(C)C(=O)N1CCN(c2ccc3ccc(C(=O)NCCc4ccccc4)cn23)CC1	0
Cc1cn([C@H]2O[C@@H](CO)[C@H](O)[C@@H]2F)c(=O)[nH]c1=O	0
CS(=O)(=O)NCc1cnc2n1CCN(CC1CCOC1)CC2 (centres undefined)	0
COc1ccc(S(=O)(=O)NCc2ccccc2-n2ccnc2)cc1NC(C)=O	0
C=CCN(Cc1ccc(F)cc1)C(=O)c1sccc1C	0
O=C(NCCc1c[nH]c2ccc(Cl)cc12)c1cc(-c2ccccn2)nc2ccccc12	0
COc1ccc(-c2nc3c(s2)CN(C(=O)Nc2ccc(C)c(C)c2)CC3)cc1OC	-83
SMILES	Tgondii IFNg
C[C@@H]1CN([C@@H](C)CO)S(=O)(=O)c2ccc(C#Cc3ccccc3F)cc2O[C@@H]1CN(C)C(=O)Cc1cccnc1	0
C=CCN1C(=O)CCCC12CCN(C(=O)c1ccc(C)cc1)CC2	0
Cc1ccc(C(=O)N2CCCn3nnc(CN4CCOCC4)c3C2)cc1C	0
CCN1C(=O)C(c2ccccc2)CC12CCN(Cc1nccs1)CC2 (centres undefined)	0
O=C(Nc1ccc2c(c1)OCCO2)c1ccc2nsnc2c1	0
CN=C(NC#N)Nc1ccc(C2=NNC(=O)CC2C)cc1 (centres undefined)	0
Cc1cc(CN2Cc3ccccc3C3(CCN(c4cnccn4)CC3)C2)oc1C	0
O=C(/C=C/c1ccccc1)NC(NC(=S)Nc1ccc(Cl)cc1)C(Cl)(Cl)Cl (centres undefined)	-78
O=C(Nc1cc(C(F)(F)F)ccc1N1CCCCC1)c1ccncc1	0
COc1ccccc1Nc1nc(-c2nnc(-c3ccccc3)o2)nc2ccccc12	-92
COc1cc(NC(=O)Nc2ccc(-c3nc(-c4ccccc4)co3)cc2)cc(OC)c1OC	-87.7
COc1cccc(C(=O)Nc2ccc(-c3nc(Cn4nc(C)cc4C)c(C)o3)cc2)c1	0
CC(C)c1ccc(NS(=O)(=O)c2cc3c4c(c2)CCC(=O)N4CCC3)cc1	0
Fc1ccc(C(c2ccc(F)cc2)N2CCN(Cc3cnc[nH]3)CC2)cc1	0
CCCCSC(=S)NC1CCS(=O)(=O)C1 (centres undefined)	0
COc1ccccc1N1CCN(C(=O)c2cc(C(C)(C)C)oc2C)CC1	-108
CCCOC1CCCN(Cc2cc3cc(OC)ccc3[nH]c2=O)C1 (centres undefined)	0
Cc1ccc(S(=O)(=O)NCCc2csc(-c3ccc(F)cc3)n2)s1	-102
FC(F)(F)c1ccc(-c2noc(-c3csnn3)n2)cc1	0
Cc1ccc(CN2CCC3(CC2)c2ncc(-c4ccccc4)n2CCN3C)o1	0
c1ccc(C2NCCc3[nH]cnc32)c(Cn2cccn2)c1 (centres undefined)	0
Cc1ccc(-c2nnc(-c3nc(NCCc4cccs4)c4ccccc4n3)o2)cc1	0
COc1cccc(-n2c(=O)c(C(=O)NCc3cc(F)cc(F)c3)c(O)c3cccnc32)c1	-101
CCC(=O)Nc1c(C)ccc2nsnc12	0
Cc1nonc1CN(C)C(=O)c1cc(C(C)C)on1	0
O=S(=O)(c1cc(Br)c(Cl)s1)N1CCSCC1	0
